Only some compounds are listed: those with a hit (about 21% of all), similar ones and a draw of the others.
Cycloheximide cs: counter-screen hit for Shiga toxin inhibitors, cycloheximide | cell reporter, cycloheximide protein synthesis inhibition counterscreen | max response, % | hit rate 12% among 300,000 | AID 2314; in the data active = max response mostly above about 13%, no sharp cut-off; inactive = mostly below about 14%; note: read at 38.3 µM for the half of the compounds with a filed dose; 0% is about no effect
SARS PLP yeast: SARS-CoV PLP inhibition in yeast. S. cerevisiae expressing SARS-CoV PLpro, growth rescue. Potency, µM (top dose mostly 32.9 µM), for the others: top-dose activity, positive = growth rescue, most hits filed as activators. hit rate 0.19% among 330,000. AID 485353; note: potency is the fitted concentration of half-maximal effect; 0% is about no effect; nearly all actives have a fitted effect of over 55% in size
Shiga inhibitor: Shiga toxin inhibition | Vero cells, Shiga toxin protein synthesis inhibition reporter | inhibition, % at 38.7 µM | hit rate 9.2% among 290,000; in the data active = inhibition mostly above about 28%, no sharp cut-off; inactive = mostly below about 43%; note: 0% is about no effect
Pf growth 48h: inhibits P. falciparum growth in the first generation, 48 h; P. falciparum luciferase growth in erythrocytes, 48 h; Potency, µM (top dose mostly 28.7 µM), for inactives: top-dose activity change, negative = inhibition, most hits filed as inhibitors; hit rate 5.9% among 310,000; AID 504832; active = well fitted inhibition curve with a large enough effect; inconclusive = small, poorly fitted or top-dose-only effect, or another doubt; inactive = no such curve, though single readings can be large or run the other way; note: potency is the fitted concentration of half-maximal effect; % is set by controls: 0 for no effect and ±100 for the full control effect
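Cell-based growth assay: transgenic P. falciparum expressing firefly luciferase, cultured in red cells within RPMI 1640 containing 0.5% w/v Albumax, 24 mM bicarbonate and gentamycin. A drop in luciferase activity indicates inhibition.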
Pf growth 96h: P. falciparum growth inhibition at 96 hour, primary screen for plastid delayed-death inhibitors | P. falciparum luciferase reporter growth, 96 h | Potency, µM (doses to about 28.7 µM), inactives show at the top dose activity change, negative = inhibition, hits mostly inhibitors | hit rate 6.9% among 320,000 | AID 504834; active = well fitted inhibition curve with a large enough effect; inconclusive = small, poorly fitted or top-dose-only effect, or another doubt; inactive = no such curve, though single readings can be large or run the other way; note: potency is the fitted concentration of half-maximal effect; % is set by controls: 0 for no effect and ±100 for the full control effect
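Delayed-death screen, second-generation endpoint: infected erythrocytes, 2% hematocrit, 0.05% parasitemia final; 96 hours at 37 C, 5% CO2; luciferase detection reagent; luminescence decrease equals reduced growth.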
NS1 inh: inhibitors of influenza NS1 protein function | Potency, µM (titrated, usually from 46.1 µM), inactives show at the top dose activity, positive = more growth | hit rate 0.4% among 270,000; note: potency is the fitted concentration of half-maximal effect; actives are rising curves; nearly all actives have a fitted effect of over 50% in size
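OD600 was taken as the measure of yeast growth restored by compound in an NS1-expressing S. cerevisiae strain. Cells had been washed out of glucose medium and diluted 1:100 into galactose -URA medium, pH 6.0.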
Starred values were filed as active, the others as inactive; ? = inconclusive; nt = no result shown; [ ] = another dose, or the depositor's remark. Unless noted, calls come from the whole dose curve.

SMILES | Cycloheximide cs | SARS PLP yeast | Shiga inhibitor | Pf growth 48h | Pf growth 96h | NS1 inh
CCNC(=S)N/N=C/c1cc(C)ccc1C | -1.2 | ? | -4.9 | 17.8% | 32.1% | -3.2%
COc1ccc2cc(CCNC(=O)c3ccc4c(c3)OCO4)c(=O)[nH]c2c1 | -0.5 | 0.9% | -3.3 | ? | 10.4µM* | -27.7%
COCCNC(=O)c1ccc(-c2csc(C)n2)cc1 | 22.7* | -0.9% | 88.8* | 239.4% | -1.0% | nt
CO/N=C/c1ccc(Oc2ccc(C)cc2)nc1 | 26.8* | 8.4% | 44.9* | 31.4% | 4.7% | -21.8%
Nc1cccc(C(=O)NCCNC(=O)c2cccc(N)c2)c1 | -1.0 | 0.4% | -2.8 | 8.1% | -20.4% | 7.2%
CCCc1ccc2oc(C(=O)N3CCNC(=O)C3CC(=O)OC)c(C)c2c1 (configuration not stated) | 19.3* | -6.9% | -10.4 | -8.6% | 3.8% | -0.3%
CC(=O)[C@H](C(=N)C#N)C(=O)Nc1ccccc1 | nt | nt | nt | nt | nt | 5.6%
CCC1CN(C(=O)N2CCC(C(=O)NCc3cccc(F)c3)CC2)c2ccccc2O1 (configuration not stated) | -10.5 | 1.7% | -5.6 | ? | 9.28µM* | -5.9%
CCOC(=O)c1sc(=S)n(-c2ccc(OC)cc2)c1C | 1.1 | 0.1% | 23.5 | 13.1µM* | ? | -1.6%
CC(C)(C)C1CCC(OC(=O)c2ccncc2)CC1 (configuration not stated) | -3.6 | 1.2% | 3.0 | 11.7µM* | 8.8%[5.75 µM] | -47.5%
Cc1ccccc1NCC(=O)N/N=C/C(Br)=C/c1ccccc1 | 0.3 | -11.0% | 53.5 | 12.6% | nt | -0.8%
COc1ccc(NC(=O)CCS(=O)(=O)c2ccc3c(c2)CCN3C(C)=O)cc1 | -2.9 | 29.3% | 1.1 | 5.9% | 11.7µM* | 2.9%
CC(C)c1ccc(NC(=O)c2sccc2-n2cccc2)cc1 | 55.8* | -15.4% | 158.0* | 35.6% | -13.1% | nt
Clc1ccc(CNc2ccc3nnc(-c4ccccc4)n3n2)cc1 | -0.9 | -2.1% | -10.2 | ? | 57.1% | -10.8%
COCCn1c(SCC(=O)c2ccc3c(c2)OCCO3)nnc1-c1ccoc1C | 110.6* | 6.4% | 104.5* | ? | nt | -7.1%
CC(=O)c1ccc(S(=O)(=O)N2CCC(C(=O)Nc3ncc(C)s3)CC2)cc1 | nt | -5.1% | nt | nt | nt | nt
CCN(CC(=O)NCc1ccc(F)cc1)CC(=O)NC1CCCC1 | -4.4 | 1.0% | -13.1 | 26.8% | 25.4% | 12.7%
CCCCC(=O)N/N=C/c1ccc(-c2ccc([N+](=O)[O-])cc2)o1 | 14.0 | -1.7% | 24.8* | -23.9% | 9.28µM* | -3.4%
CCc1cc2c(SCC#N)ncnc2s1 | -2.9 | -2.1% | -2.7 | 13.1% | 28.8%[1.15 µM] | 1.3%
O=C(Nc1c(Cl)cccc1Cl)c1ccc(-c2ccccc2)cc1 | 12.2 | -1.6% | 16.4 | 20.7% | -14.8% | -4.0%
COc1ccc(CN(C(=O)c2ccco2)c2ccc(C)c(C)c2)cc1 | -2.3 | -1.1% | -0.1 | ? | -4.4% | -36.7%
CC(=NCCN1CCN(C(=S)Nc2ccccc2)CC1)C1=C(O)CC(C)(C)CC1=O | -4.1 | -0.4% | -5.8 | ? | ? | -3.6%
Cc1ccc(S(=O)(=O)Oc2ccccc2/C=N/Nc2ccc(C(=O)O)cc2)cc1 | 25.6* | 0.7% | 30.5 | 0.7% | -7.1% | -0.5%
Cc1cc(C(=O)Nc2sc3c(c2C#N)CCC3)no1 | 26.2* | -8.8% | 38.3* | 72.3% | 1.3% | -33.4%
CCSc1nnc(NC(=O)C(C)(C)C)s1 | 29.1* | -4.4% | 69.5* | 59.0% | nt | -1.6%
SMILES | Cycloheximide cs | SARS PLP yeast | Shiga inhibitor | Pf growth 48h | Pf growth 96h | NS1 inh
COCCCn1c(SCC(=O)n2c(C)c(C)c3ccccc32)nnc1-c1ccoc1C | 6.7 | -6.2% | 55.1 | 0.0% | 1.7% | -30.9%
C=CCNC(=S)N/N=C(\C)c1ccccn1 | 17.0 | -38.0% | 54.3 | nt | 0.0029µM* | -166.5%
COc1ccc2[nH]c(=O)c(CN(Cc3cccs3)Cc3nnnn3Cc3ccccc3)cc2c1 | -3.9 | 2.2% | -7.1 | ? | nt | 3.1%
Cc1c(C#N)c(O)n(CCO)c(=O)c1N=Nc1ccc(S(N)(=O)=O)cc1 | 1.6 | 3.3% | -4.2 | 9.5% | 1.1% | nt
CCN(CC)c1ccc(NC(=O)c2ccccc2Br)cc1S(=O)(=O)Nc1ccccc1OC | -2.4 | -3.7% | 24.4 | 14.7µM* | 0.0% | ?
Cc1cc2c(cc1C)CSC(c1ccc(O)cc1)SC2 | 3.1 | -6.3% | 1.2 | 72.4% | 1.0% | -11.2%
CC(C)(C)N1C(=O)[C@H]2[C@@H](c3ccc(Br)cc3)N3C(=O)N(c4cccc(Br)c4)C(=O)[C@@]3(Cc3ccccc3)[C@H]2C1=O | 4.1 | -1.8% | 3.3 | ? | ? | 22.8%
N#Cc1c(NC(=O)c2cc(C3CC3)on2)sc2c1CCC2 | 0.7 | -14.1% | -3.4 | nt | -19.2% | -56.9%
CCCc1cc(=O)oc2cc(OCC(=O)Nc3cc(C)on3)ccc12 | 0.5 | 11.7% | -1.2 | 67.3% | ? | 7.1%
Cc1cc(C(=O)COc2ncnc3sccc23)c(C)n1C | 31.2* | 16.4% | 133.7* | 85.7% | 30.0% | -5.8%
COc1ccc(Cn2nnnc2CN2CCC(c3nc4ccccc4s3)CC2)cc1 | 6.7 | -2.3% | 2.4 | 11.7µM* | 181.7% | -58.2%
Cc1nc2cc(NC(=O)c3cccc(S(C)(=O)=O)c3)ccc2o1 | 12.8* | 10.2% | 34.8 | 11.9% | -10.5% | -5.0%
N[C@H](Cc1ccccc1)c1nn[nH]n1 | nt | nt | nt | nt | nt | -5.2%
O=C(/C=C/c1ccc(Cl)cc1)Nc1ccc(N2CCOCC2)cc1 | -0.9 | 1.3% | 18.8 | -10.6% | 11.6% | 1.7%
CCn1cnc2c1c(=O)n(CC(=O)Nc1ccc(C(N)=O)cc1)c(=O)n2Cc1ccccc1 | 4.5 | 6.2% | 6.8 | ? | 13.1µM* | -2.0%
O=C(Nc1ccc(-c2nc3ccccc3o2)cc1)c1ccc2c(c1)OCO2 | 20.0 | nt | 45.8 | ? | ? | -0.2%
